The source made the active and inactive calls. Unless noted, the rule behind the calls is not given here.
How the values were obtained:
[1] = A549 cell viability effects, profiling panel, calcein-AM fluorescence, 48 h, basal (AID 1162); details: higher = more signal; note: test concentration not given here
[2] = adipocyte viability effects, profiling panel, cell-based, 3T3-L1 adipocytes, calcein-AM fluorescence, 48 h, basal (AID 1163); details: 3T3-L1 adipocytes viability, higher = more signal; note: test concentration not given here
[3] = HepG2 cell viability effects, profiling panel, calcein-AM fluorescence, 48 h, basal (AID 1164); details: higher = more signal; note: test concentration not given here
[4] = MM1S cell viability effects, profiling panel, calcein-AM fluorescence, 48 h, basal (AID 1165); details: higher = more signal;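 note: viability of MM1S multiple myeloma cells under basal unstimulated conditions; test concentration not given here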
[5] = basal RPMI8226 viability, no added stimulus, profiling panel, cell-based, calcein-AM fluorescence, 48 h, PK04 Diversity Set (AID 1166); details: RPMI8226 myeloma viability, higher = more signal;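 note: cells grown under basal conditions without added stimulus; test concentration not given here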
[6] = basal HepG2 mitochondrial membrane potential changes, profiling panel, cell-based, JC-1 fluorescence, 24 h, 100 nL compound (AID 1167); details: higher = more signal; note: test concentration not given here
[7] = basal 3T3-L1 adipocyte mitochondrial potential changes, profiling panel, cell-based, JC-1 fluorescence, 3T3-L1 adipocytes, 24 h, 100 nL compound (AID 1168); details: JC-1 mitochondrial fluorescence, higher = more signal, called active from +8 up or from −8 down; note: test concentration not given here
[8] = basal RPMI8226 mitochondrial membrane potential changes, profiling panel, cell-based, JC-1 fluorescence, 24 h, 100 nL compound (AID 1169); details: RPMI8226 myeloma, JC-1 mitochondrial potential fluorescence, higher = more signal; note: test concentration not given here
[9] = basal MM1S mitochondrial membrane potential changes, profiling panel, cell-based, JC-1 fluorescence, 24 h, 100 nL compound (AID 1170); details: higher = more signal; note: test concentration not given here
[10] = A549 lung cancer cell viability effects, profiling panel, resazurin fluorescence, 24 h, PK04 Diversity Set (AID 1171); details: higher = more signal, called active from +8 up or from −8 down; note: test concentration not given here
[11] = HepG2 liver cancer cell viability effects, profiling panel, resazurin fluorescence, 24 h, PK04 Diversity Set (AID 1172); details: higher = more signal; note: test concentration not given here
[12] = basal S. cerevisiae growth modulation, no modifier, primary screen, OD600, strain BY4716, 24 h, basal condition (AID 1173); details: OD600, 24 h, higher = more signal, called active from +8 up or from −8 down
[13] = MM1S myeloma cell viability, profiling panel, resazurin fluorescence, basal, 24 h, PK04 Diversity Set (AID 1174); details: higher = more signal, called active from +8 up or from −8 down;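 note: MM1S multiple myeloma cell line; test concentration not given here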
[14] = molecular target: Dihydroorotate dehydrogenase (quinone), mitochondrial (Plasmodium falciparum (isolate 3D7)) (UniProt Q08210); assay: PfDHODH enzyme inhibitors, primary screen, biochemical, C-terminal His tag, absorbance 600 nm (AID 1175); details: DCIP absorbance 600 nm, higher = more signal, called active from +8 up or from −8 down;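 note: recombinant parasite enzyme with a five histidine tag at its C terminus; test concentration not given here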
[15] = P. aeruginosa biofilm formation inhibitors, primary screen, strain PAO1, LB-PBS medium, absorbance 600 nm (AID 1176); note: test concentration not given here; details: P. aeruginosa PAO1 growth/biofilm, A600, 12 h; higher = more signal
[16] = S. cerevisiae RM11-1a growth modifiers, primary screen, strain RM11-1a, OD600, basal, 24 h (AID 1177); details: OD600, 24 h, higher = more signal, called active from +8 up or from −8 down;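 note: cultures grown under basal conditions with no added stressor; test concentration not given here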
[17] = E. coli acrAB mutant growth effects, primary screen, E. coli filamentation inducers, strain DRC39, OD650, 24 h (AID 1178); details: higher = more signal, called active from +8 up or from −8 down;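 note: growth measured as culture turbidity by optical density at 650 nm; test concentration not given here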
[18] = E. coli acrAB mutant growth effects, primary screen, E. coli filamentation inducers, strain DRC39, OD650, 48 h (AID 1179);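 note: screen aims at cell division blockers that make cells filament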; details: E. coli DRC39 delta-acrAB growth, higher = more signal, called active from +8 up or from −8 down
[19] = RPMI8226 myeloma cell viability, profiling panel, resazurin fluorescence, basal, 24 h, PK04 Diversity Set (AID 1180); details: higher = more signal;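 note: RPMI8826 multiple myeloma cell line at 5000 cells per well; test concentration not given here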
[20] = molecular target: E3 ubiquitin-protein ligase XIAP (Homo sapiens) (UniProt P98170); assay: XIAP binders, primary screen, biophysical, small-molecule microarray, fluorescence 635 nm (AID 1181); details: small-molecule microarray binding, higher = more signal;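 note: score merges 667 nm emission and signal to noise over triplicate slides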
Chain of E3 ubiquitin-protein ligase XIAP (Homo sapiens) (P98170 whole entry, looked up): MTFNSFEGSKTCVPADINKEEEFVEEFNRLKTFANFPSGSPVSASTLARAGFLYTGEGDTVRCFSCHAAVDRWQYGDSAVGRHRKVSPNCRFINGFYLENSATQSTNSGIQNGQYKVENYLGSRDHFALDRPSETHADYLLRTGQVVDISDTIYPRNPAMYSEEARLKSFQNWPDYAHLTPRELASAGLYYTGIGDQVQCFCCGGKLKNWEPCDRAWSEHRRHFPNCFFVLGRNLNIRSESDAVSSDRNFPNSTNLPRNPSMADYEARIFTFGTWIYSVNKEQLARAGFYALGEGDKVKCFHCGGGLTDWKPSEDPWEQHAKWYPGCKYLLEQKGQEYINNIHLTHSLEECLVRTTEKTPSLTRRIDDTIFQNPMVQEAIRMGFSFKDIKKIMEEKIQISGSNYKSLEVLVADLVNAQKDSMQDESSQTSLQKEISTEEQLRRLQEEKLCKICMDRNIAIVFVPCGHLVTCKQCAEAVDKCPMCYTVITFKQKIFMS

Chain of Dihydroorotate dehydrogenase (quinone), mitochondrial (Plasmodium falciparum (isolate 3D7)) (Q08210 whole entry, looked up): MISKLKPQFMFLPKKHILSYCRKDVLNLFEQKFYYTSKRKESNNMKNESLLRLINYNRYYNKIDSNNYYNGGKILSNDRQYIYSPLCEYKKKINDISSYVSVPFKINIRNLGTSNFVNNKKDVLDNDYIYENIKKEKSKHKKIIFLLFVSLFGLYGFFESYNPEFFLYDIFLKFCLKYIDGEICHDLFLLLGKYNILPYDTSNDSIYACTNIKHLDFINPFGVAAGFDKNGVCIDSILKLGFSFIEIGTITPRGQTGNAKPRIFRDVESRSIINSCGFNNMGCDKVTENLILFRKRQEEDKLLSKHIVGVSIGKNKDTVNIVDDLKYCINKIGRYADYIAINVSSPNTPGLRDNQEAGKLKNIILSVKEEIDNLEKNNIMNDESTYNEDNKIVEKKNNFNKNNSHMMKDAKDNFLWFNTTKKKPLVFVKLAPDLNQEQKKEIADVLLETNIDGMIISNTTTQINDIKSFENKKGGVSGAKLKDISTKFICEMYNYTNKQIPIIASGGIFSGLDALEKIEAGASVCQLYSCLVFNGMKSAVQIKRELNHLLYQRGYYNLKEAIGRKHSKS

Row | Structure (SMILES) | z-score [1] | z-score [2] | z-score [3] | z-score [4] | z-score [5] | z-score [6] | z-score [7] | z-score [8] | z-score [9] | z-score [10] | z-score [11] | z-score [12] | z-score [13] | composite z-score [14] | z-score [15] | z-score [16] | z-score [17] | z-score [18] | z-score [19] | composite z-score [20]
1 | CCCNC(=O)OC[C@H]1O[C@H](CCON=C(C)CCN2CCc3nc(CC)c(CC)cc3C2)C=C[C@@H]1Oc1ccc(OC)cc1 | -0.142 | 0.73 | -0.304 | -2.95 | -3.14 | 4.22 | -1.48 (inactive) | -0.0505 | 0.598 | -0.245 (inactive) | -1.09 | -0.139 (inactive) | -1.45 (inactive) | 0.358 (inactive) | -0.598 (inactive) | 0.02 (inactive) | -1.13 (inactive) | -1.53 (inactive) | 0.622 | -0.0559
2 | CC1O[C@H]2C3=C(C(=O)[C@@H]4O[C@@H]4[C@H]3O)[C@@H]1C1[C@@H](C)OC=C3[C@H](O)C4O[C@@H]4C(=NOCc4ccccc4)[C@]312 (stereo not given in full) | -0.434 | 0.145 | -1.65 | -3.58 | -3.71 | -2.66 | 0.435 (inactive) | -0.856 | -2.28 | -0.989 (inactive) | -1.04 | -0.456 (inactive) | -4.85 (inactive) | 0.0953 (inactive) | -0.364 (inactive) | 0.543 (inactive) | 0.158 (inactive) | -0.123 (inactive) | -2.84 | 0.215
3 | CCOC(=O)[C@H](CC(C)C)NC(=O)CCC1CC(OC(=O)NCCc2ccc(F)cc2)CC2(CCCC(COC(=O)NCC(c3ccccc3)c3ccccc3)O2)O1 (stereo not given in full) | 0.0775 | 0.0775 | -0.912 | -0.325 | 0.497 | -0.898 | -0.516 (inactive) | 0.872 | -0.019 | 0.171 (inactive) | 0.184 | -0.227 (inactive) | -0.345 (inactive) | 0.0649 (inactive) | 0.013 (inactive) | 0.126 (inactive) | 0.113 (inactive) | -1.1 (inactive) | 0.465 | -0.0994
4 | CCOC(=O)[C@H](CC(C)C)NC(=O)CCC1CC(OC(=O)NCc2cccc3ccccc23)CC2(CCCC(COC(=O)NCCc3ccc(Cl)cc3)O2)O1 (stereo not given in full) | -0.539 | -0.23 | -0.0607 | -3.16 | 0.403 | 0.326 | 1.03 (inactive) | -0.436 | -1.86 | 0.384 (inactive) | 0.568 | -1.89 (inactive) | 1.15 (inactive) | -1.16 (inactive) | 0.262 (inactive) | -1.2 (inactive) | 0.389 (inactive) | -0.214 (inactive) | 1.3 | -0.0559
5 | COC(=O)CC=C[C@@H](C)[C@@H](C=NO[C@@H]1O[C@H](COC(C)=O)[C@@H](OC(C)=O)[C@H](OC(C)=O)[C@H]1OC(C)=O)OC | -0.999 | -0.351 | 0.2 | -0.171 | 0.418 | -0.699 | -1.19 (inactive) | 0.128 | -0.0985 | 1 (inactive) | 0.992 | -0.298 (inactive) | -0.205 (inactive) | 0.159 (inactive) | 0.0738 (inactive) | -0.0389 (inactive) | -1.03 (inactive) | -0.932 (inactive) | 0.672 | 0.127
6 | CC(C)=CCCC(C)=CCON=C1C[C@@H](O)[C@@H](O)[C@@H]2[C@@H]3C(=O)N(C[C@@H]4CCCO4)C(=O)[C@@H]3CC[C@H]12 | -0.0285 | -0.789 | -0.758 | 0.253 | -0.674 | -0.915 | -0.528 (inactive) | 0.569 | -0.789 | 0.691 (inactive) | 0.164 | -1.72 (inactive) | -0.58 (inactive) | 0.0911 (inactive) | 0.295 (inactive) | 1.8 (inactive) | -0.169 (inactive) | -0.543 (inactive) | -0.251 | -0.217
7 | COC(=O)[C@@H]1CC[C@H](C)[C@@H](c2ccc(C)cc2)N1C(=O)c1ccc(C=NO[C@@H]2O[C@H](COC(C)=O)[C@@H](OC(C)=O)[C@H](OC(C)=O)[C@H]2OC(C)=O)cc1 | -1.3 | 0.216 | -0.373 | -0.82 | -1.17 | 2.74 | 0.28 (inactive) | -0.139 | 0.155 | 0.855 (inactive) | -0.124 | 0.786 (inactive) | 0.952 (inactive) | -2.7 (inactive) | -0.172 (inactive) | 0.178 (inactive) | -1.44 (inactive) | -1.65 (inactive) | 0.369 | 0.0131
8 | CCN1C(=O)[C@H]2[C@H]3[C@H](O)[C@H](O)CC(=NNC(=O)OCc4ccc(OC)cc4)[C@@H]3CC[C@H]2C1=O | -0.241 | -0.0397 | -0.112 | 0.0505 | -0.788 | -0.586 | -0.66 (inactive) | -0.232 | -0.0402 | 0.247 (inactive) | -0.295 | 0.303 (inactive) | -0.938 (inactive) | -0.367 (inactive) | -0.708 (inactive) | -1.33 (inactive) | -0.154 (inactive) | -0.0457 (inactive) | -0.381 | -0.0416
